# ± gives the standard deviation. Whole data set: some 6,600 sequences, median “pre-steady-state target cleavage rate” near 0.07, cut for the highest 2% near 0.72. For the sample, the highest values were picked, then their nearest neighbours and some sequences at random.
# Test system: MIWI (PIWIL1) piRISC loaded with Kctd7 piRNA (30 nt)
# Assay: pre-steady-state target cleavage rate (min^-1); MIWI and MILI are mouse PIWI proteins and EfPiwi is from a freshwater sponge; tags in brackets are library labels; higher = faster piRNA-guided slicing of the target
# Conditions: guide: Kctd7 piRNA 5'p-UGUUAAUCUCUCAGAGAAGGUGACAGUGAU; auxiliary factor: 500 nM mouse GTSF1
# Summary of the method: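 Reactions were run for 0–8 or 0–960 min at 33 °C in HEPES–potassium acetate buffer, combining 1 nM active affinity-purified piRISC with one synthetic guide, […] transcribed, DNA-blocked target RNA library and, in some cases, 500 nM GTSF1 partner protein. Sequencing of uncleaved targets followed, with normalisation to depth and to weakly complementary targets. Three trials were pooled, k3 was capped at 0.0001 min^-1, and the pre-steady-state cleavage rate was taken from a burst-and-steady-state fit.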
# 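Note: 1 nM active piRISC with 0.1 nM target library at 33 °C single turnover.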
row,Sequence,pre-steady-state target cleavage rate
1,UAGUCUGUCACCAUUCUCUGAGAGAUUAACA,0.601 ± 0.03
2,UUCUCUGUCACCUUCUCUGAGAGAUUAACA,0.585 ± 0.031
3,AGUCACUGUCACCUUCUCUGAGAGAUUAACA,0.833 ± 0.057
4,AACACUGUCACGUUCUCUGAGAGAUUAACA,0.71 ± 0.035
5,UACACUGUCAACUUCUCUGAGAGAUUAACA,0.796 ± 0.035
6,AUCACUGUCACUUUCUCUGAGAGAUUAACA,0.794 ± 0.04
7,AUCACUGUCACCUUCUCUGAGAAUUAACA,0.366 ± 0.11
8,UUCUCUGUCACCUUCUCUGAGAGAUAUUGA,0.0992 ± 0.024
9,UAGUCUGUCACCUUCUCACAGAGAUUAACA,0.0188 ± 0.0059
10,UUCACUGUCACCUUCUCUGAGAGAAUUAACA,0.641 ± 0.098
11,UAGAGUGUCACCUUCUCUGAGAGAUUAACA,0.72 ± 0.035
12,AAUCACUGUCACCUUCUCUGAGAGAUUAACA,0.81 ± 0.043
13,AUCACUUUCACCUUCUCUGAGAGAUUAACA,0.622 ± 0.027
14,CUCACUGUCACCUUCUCUGAGAGAUUAACA,0.714 ± 0.031
15,UAGUGACUCACCUUCUCUGUGACAUUAACA,0.0765 ± 0.0076
16,AUCACUGAGACCUUCUCUGAGAGAUAUUGA,0.0157 ± 0.0047
17,AUCACUGUCACAUUCUCUGAGAGAUUAACA,0.799 ± 0.035
18,UACACUGUCACGUUCUCUGUGAGAUUAACA,0.233 ± 0.014
19,UAGACUGUUACCUUCUCUGAGAGAUUAACA,0.745 ± 0.039
20,UAGUGUGUCACCUUCUCUGAGACUUUAUGA,0.00826 ± 0.0044
21,UAGUCUCACACCUUCUCUGAGAGAUUAUGA,0.0207 ± 0.0066
22,AUCACUCGUCACCUUCUCUGAGAGAUUAACA,0.747 ± 0.043
23,UUCACAGUCACCUUCUCUGAGAGAUUAACA,0.656 ± 0.027
24,UAGACUGUUCACCUUCUCUGAGAGAUUAACA,0.771 ± 0.043
25,UAGUGACACAGCUUCUCUGAGAGAUUAUGA,0.00591 ± 0.0022
26,UAGUGACAGUGCAUUCUCUGAGAGAUUAACA,0.0141 ± 0.0028

row,Sequence,pre-steady-state target cleavage rate
1,UAGGCUGUCACCUUCUCUGAGAGAUUAACA,0.803 ± 0.045
2,UAGUGACACACCUUCACUGAGACAUUAACA,0.17 ± 0.029
3,AUCACUGUCACCUUUCUGAGAGAUUAACA,0.532 ± 0.025
4,UUCACUGUCACCAUUCUCUGAGAGAUUAACA,0.725 ± 0.029
5,UAGUGACACACCAUUCUCUGAGAGAUUAACA,0.245 ± 0.022
6,UAGACUAGUCACCUUCUCUGAGAGAUUAACA,0.756 ± 0.049
7,UAGUCAGUCACCUUCUCUGAGAGAUUAACA,0.722 ± 0.034
8,UACACUGCCACCUUCUCUGAGAGAUUAACA,0.613 ± 0.035
9,UUCUCUGUCAGCUUCUCUGAGAGAUUAACA,0.586 ± 0.028
10,UAGUCUGUCACCUCUCUGAGAGAUUAACA,0.447 ± 0.048
11,UAGACUGUCACCUCUCUCUGAGAGAUUAACA,0.409 ± 0.044
12,UACACUCAGACCUUCUCUGAGAGAUUAAGA,0.0222 ± 0.0091
13,UAGUCUGUCACCUUCUGUCAGAGAUUAACA,0.01 ± 0.0034
14,UUGUCUGUCACCUUCUCUGAGAGAUUAACA,0.691 ± 0.031
15,UUCACUCAGACCUUCUCUGAGAGAUUAUGA,0.0052 ± 0.0036
16,AACUCUGUCACCUUCUCUGAGAGAUUAACA,0.715 ± 0.034
17,UAGUGACUCACCUUCUCUCAGAGAUAAACA,0.0156 ± 0.0032
18,UUCACUGUCACCUUGUCUGAGUGAUUAACA,0.0394 ± 0.0054
19,AUCACUGUCACCUUGUCUGAGAGAUAAACA,0.552 ± 0.085
20,UAGUGAGUCACGUUCUCAGAGAGAUUAACA,0.171 ± 0.017
21,AUACUGUCACCUUCUCUGAGAGAUUAACA,0.756 ± 0.043
22,AUCUCUGUCACCUUCUCUGAGAGAUUUUGA,0.191 ± 0.042
23,UUGACUGUCACCUUCUCUGAGAGAUUAAGA,0.257 ± 0.034
24,UUCACUGUCACCUUGCUCUGAGAGAUUAACA,0.747 ± 0.11
25,UACACUGUCACCAUUCUCUGAGAGAUUAACA,0.674 ± 0.035
26,UAGUGUGUCACCUUGUCUGAGAGAUUUUGA,0.00982 ± 0.0057

row,Sequence,pre-steady-state target cleavage rate
1,UAGUGAGUCACCUUCUGUCAGAGAUUAACA,0.00937 ± 0.0041
2,UUACACUGUCACCUUCUCUGAGAGAUUAACA,0.769 ± 0.044
3,UAGUCUGUCACCUUCUCUGAGAGAUAUUCA,0.211 ± 0.045
4,UAGUGACAGACCUUCUCUGUGAGUUUAACA,0.0139 ± 0.0037
5,UAGAGCUGUCACCUUCUCUGAGAGAUUAACA,0.706 ± 0.047
6,UAGUGACUCACCUUCUCUGACACAUUAACA,0.00928 ± 0.0035
7,UAGUCUAGUCACCUUCUCUGAGAGAUUAACA,0.67 ± 0.035
8,UACACUGACACCUUCUCUGAGAGAUUUUGA,0.0697 ± 0.019
9,UAGUGACUCACCUUCUCUGAGAGAUAUACA,0.143 ± 0.019
10,UACACUGAGACCUUCUCUGAGAGAUAUUGA,0.0195 ± 0.0074
11,UAGUGACACACCUUCUCAGAGAGAUUAAGA,0.0233 ± 0.0077
12,UUCACUGUCAACCUUCUCUGAGAGAUUAACA,0.271 ± 0.019
13,UAGUGUGUCACCUACUCUCAGAGAUUAACA,0.0454 ± 0.009
14,AUCACUGUUCACCUUCUCUGAGAGAUUAACA,0.79 ± 0.046
15,UUGCACUGUCACCUUCUCUGAGAGAUUAACA,0.781 ± 0.045
16,UUCACUGUCACCAUCUCUGUGAGAUUAACA,0.215 ± 0.015
17,UAGACUGUCACCUUGUCUGAGAGAUUUACA,0.659 ± 0.12
18,UUCACUGUCACCUUCUCUCUCAGAUUAACA,0.00363 ± 0.0035
19,UAGUGUCUCACCUUCACUGAGAGAUUAACA,0.276 ± 0.019
20,UACACUCUCACCUUCUCUGAGUGAUUAACA,0.0216 ± 0.0064
21,AUCUGUGUCACCUUCUCUGAGAGAUUAACA,0.417 ± 0.025
22,UAGACUGUCAUCUUCUCUGAGAGAUUAACA,0.848 ± 0.051
23,UUCACUGUCACCUCUCUCUGAGAGAUUAACA,0.289 ± 0.022
24,UAGUGUGUCACCUUCUCUGAGAGUUUAUCA,0.232 ± 0.056

# Reference: the supplement of paper PMC10338343
